This excerpt belongs to a sample that is enriched for hits.
ERK EGF block: blocks ERK signaling stimulated by EGF. Potency, µM (doses to about 11.5 µM), inactives show at the highest dose activity change, negative = inhibition, usual class: inhibitors. HEK293-V1b, EGF-stimulated phospho-ERK AlphaScreen. AID 1454. 0.41% of 130,000 active; active = well fitted inhibition curve with a large enough effect;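 also: plate controls were stimulated vehicle wells for no effect and unstimulated vehicle basal for full effect; nearly all actives have a fitted effect of over 55% in size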
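Homogeneous cell-based phospho-ERK assay: HEK293/V1b cells in 1% FBS, compound 30 min then EGF 5 min, AlphaScreen luminescence. Activity normalized between DMSO and 25 nM EGF controls; AC50 from Hill modelling.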
The depositor's hits bear a star; ! = a repeat was not active; [ ] = remark or other dose. Potency is read from the fitted curve at half-maximal effect.

SMILES	ERK EGF block
O=[N+]([O-])c1cccc(-c2ccc(C(=S)N3CCOCC3)o2)c1	2%
COc1ncc2nc(CCc3ccccc3)c(=O)n(Cc3cccs3)c2n1	-10%
N#Cc1cccc(NC(=O)CSc2nnc(-c3n[nH]c4ccccc34)o2)c1	32µM*
Cc1ccccc1Nc1oc(-c2ccccc2)nc1-c1ccccc1F	1%
COC(=O)C(c1ccc(OC)c(OC)c1)C1c2ccccc2C=C(C)N1C(=O)OC (stereo not drawn)	-8%
Cn1c(N=Nc2ccc(N3CCOCC3)cc2)[n+](C)c2ccccc21	16µM*
COc1cc(/C=C2/C(=O)NN(c3cccc(C)c3)C2=O)ccc1OC(=O)c1ccco1	25µM*
CCCCCCCCCCCCCCCCCCNC(=O)OCC(COP(=O)([O-])OCC[n+]1ccsc1)OC (stereo not drawn)	10%
CCCCC/C=C\C\C=C/C=C/C=C/[C@@H](SCC(NC(=O)CCC(N)C(=O)O)C(=O)NCC(=O)O)[C@@H](O)CCCC(=O)O (stereo partly drawn)	-18%
C[C@]12C[C@@](C)(C=C1/C=C/c1ccccc1)C(=O)C[C@H]2c1ccccc1	-3%
CN(C=[N+](C)C)c1cccc2c1C(=O)c1ccccc1C2=O	18µM*
O=C(COc1ccccc1[N+](=O)[O-])Nc1ccc(CN2CCOCC2)cc1	3%
CN(C)c1ccc(C(=O)Nc2nc3c(s2)CCCC3)cc1	22µM*
Cc1ccccc1C(=O)Nc1c(-c2cccs2)c(=O)c2ccccc2n1C	-1%[57.5 µM]
CCNC(=S)Nc1cccc(S(=O)(=O)Nc2ccccc2OC)c1	2%[57.5 µM]
CCCn1c(-c2ccc(F)cc2)nc2c(NCC3CCN(C)CC3)nc(C)nc21	-4%
COc1ccc(-c2cc(C(F)F)n3ncc(C(=O)Nc4c(C)n(C)n(-c5ccccc5)c4=O)c3n2)cc1	6%
COC(=O)N[C@@H](c1cccc(F)c1)[C@@H](C)[N+](=O)[O-]	8%
COCCn1c(=O)c(-c2cc(F)cc(F)c2)nc2cnc(Oc3cccc(Cl)c3)nc21	-17%
CC(=O)/C(=N/Nc1ccc(Br)cc1)N1CCCc2ccccc21	-3%[57.5 µM]
COc1cccc([C@@H]2Oc3ccc(OC)cc3C(=O)[C@H]2OC(=O)NCc2ccco2)c1	-4%
CN=c1scc(-c2ccc(OC)cc2)n1/N=C(\C)c1cccnc1	22µM*
O=C(/C=C/c1c(C(=O)O)[nH]c2cc(Cl)cc(Cl)c12)Nc1ccccc1	-9%
O=C(c1ccc(Cl)cc1)C1CCCN(Cc2cccn2-c2cccnc2)C1 (stereo not drawn)	-5%
NC(=O)c1ccc(N2CCCCCC2)c([N+](=O)[O-])c1	15%
SMILES	ERK EGF block
Cc1cc2ccccn2c1C(=O)c1ccc([N+](=O)[O-])o1	18µM*
COCC1=Cc2cc3c(cc2C(C(C(=O)OC)C(=O)OC)N1C(=O)OC)OCO3 (stereo not drawn)	-5%
O=S(=O)(c1ccccc1)N1CCC[C@@]2(CCN(Cc3cc(C(F)(F)F)cc(C(F)(F)F)c3)C2)C1	9%
Cc1noc(C)c1-c1nccc(N2CCNCC2)n1	24%
O=[N+]([O-])c1cc(S(=O)(=O)Nc2ccccc2)ccc1N1CCN(c2ccccc2)CC1	0%
Cc1ccc(CNC(=O)[C@@H]2C[C@H]2[C@@H](NP(=O)(c2ccccc2)c2ccccc2)c2ccccc2)o1	-1%
COC(=O)[C@H]1C[C@@H]1[C@H](NS(=O)(=O)c1ccc(-c2ccccc2)cc1)c1ccccc1	-8%
Cc1nnc(C)c2c(C)n(-c3ccc4ncccc4c3)c(C)c12	-4%
CCc1ccc(NC(=O)C2(C)Cc3ccccc3C(=O)O2)cc1 (stereo not drawn)	22µM*
CN1/C(=C\C=O)C(C)(C)c2ccccc21	3%
C#C[C@@]1(O)CC[C@@H]2[C@@H]3CCC4=CC(=O)CC[C@@H]4[C@H]3CC[C@]21CC	-6%[25.7 µM]
COCCN(CCOC)c1nc(C)nc2c1nc(-c1ccccc1)n2CC1CCN(C)CC1	4%
CNCCCCc1cnc(C)c2[nH]c3ccccc3c12	-4%
Cc1cc(N(C)C)ccc1N=Nc1ccc2ncccc2c1	20µM*
O=[N+]([O-])c1ccccc1N/N=C/c1cccc(O)c1O	2%[57.5 µM]
C[C@@H]1[C@H](C)CC[C@@]2(C(=O)O)CC[C@]3(C)C(=CC[C@H]4[C@@]5(C)CC[C@@H](O)C(C)(C)[C@@H]5CC[C@@]43C)[C@@H]12	-7%[25.7 µM]
O=C1C2C=CC=CC2=NC(=S)N1CCN1CCC(=C(c2ccc(F)cc2)c2ccc(F)cc2)CC1 (stereo not drawn)	18%
Cc1noc(C)c1C(=O)N1CCC[C@@]2(CCN(c3cccc(-c4ccccc4)c3)C2)C1	-4%
C[C@@H]1Nc2ccc(Cl)cc2S(=O)(=O)N1	-8%
C=CCN1C(=O)S/C(=C/c2ccsc2)C1=O	2%
CC(C)OC(=O)/C(=C/c1ccco1)c1ccccc1	-6%[57.5 µM]
N#Cc1ccc(CS(=O)(=O)c2nnnn2-c2ccccc2)cc1	-2%
CC(/C=C/c1ccccc1)=N/NC(=O)c1cc([N+](=O)[O-])cc([N+](=O)[O-])c1	29%
Cc1sc2ncnc(NC(C)C(=O)O)c2c1C (stereo not drawn)	-6%
Cc1cnc(CN2CCc3c([nH]c4ccccc34)C2CC(C)C)[nH]1 (stereo not drawn)	-5%
SMILES	ERK EGF block
COc1cc(/C=N/Nc2cc(C)nc(NS(=O)(=O)c3ccc(C)cc3)n2)ccc1O	-2%
COc1ccc(-c2nn(-c3ccccc3)cc2/C=N/N=C(N)N)cc1OC	25µM*
COc1cc(/C=C2\C(=O)NN(c3ccccc3)C2=O)ccc1OCC(N)=O	0%
N#Cc1ccc(CN2CC3(CCN(C(=O)c4cccc(F)c4)CC3)C2)cc1	-6%
Cc1ccc(Sc2ccc(CN3CCCCC3)cc2[N+](=O)[O-])cc1	10µM*
Cc1ccc(S(=O)(=O)NCC(c2ccccc2)N2CCCCC2)cc1 (stereo not drawn)	-7%[57.5 µM]
C=CCOC(=O)N[C@@H](c1cccs1)C(C(C)=O)C(C)=O	-4%
CC1CCN(C2=C(NS(=O)(=O)c3ccccc3)C(=O)c3ccccc3C2=O)CC1	18µM*
CC(C)Cn1nnnc1S(=O)(=O)Cc1ccccc1	-9%
CC1(C(=O)Nc2cccc(S(=O)(=O)N3CCOCC3)c2)Cc2ccccc2C(=O)O1 (stereo not drawn)	-3%
CN(C)CCOC(c1ccccc1)c1ccccc1 (tested in a mixture with another compound)	14%[57.5 µM]
C[C@@H]1C(=O)O[C@H]2[C@@H](O)[C@@]34[C@H]5CC(C(C)(C)C)[C@]36[C@@H](OC(=O)[C@@H]6O)O[C@@]4(C(=O)O5)[C@@]12O (stereo partly drawn)	-12%
CC1=NN(c2ccccc2)C(=O)/C1=C/c1ccc[nH]1	18µM*
CCOC(=O)C1CCN(S(=O)(=O)c2ccc(C(C)(C)C)cc2)CC1	0%
O=S(=O)(c1ccccc1)N1CCC2(CC1)CN(c1ncccn1)C2	3%
Cc1ccc(NC(=O)COC(=O)CN2C(=O)c3ccccc3C2=O)cc1S(=O)(=O)N(C)C	2%
c1ccc(Nc2ncnc3ccc(-c4ccc5c(c4)OCO5)cc23)cc1	2.8µM*
CCN(CC)S(=O)(=O)c1ccc(Cl)c(NC(=O)COC(=O)c2cccn2C)c1	0%
CN(C)CCOC(c1ccccc1)c1ccccc1	14µM*!
COC(=O)[C@@H]1C[C@@H]2CC[C@@H](O)C[C@@H]2N1Cc1ccc(C)s1	1%
CC1(C)C(=O)C=C[C@@]2(C)C1C=C[C@@]1(C)C2CC[C@@]2(C)C(c3ccoc3)OC(=O)C3OC312 (stereo partly drawn)	3%
COCC1=C2c3ccccc3[C@@H]3CNC(=O)C3(C(=O)OC)C[C@@H]2n2c(=O)n(-c3ccccc3)c(=O)n2C1 (stereo partly drawn)	-13%
CC(C)C[C@@H](CC(=O)N[C@@H](CCC(=O)O)CC(=O)O)NC(=O)[C@@H]1CNCC[C@H]1NC(=O)C[C@@H](NC(=O)C[C@H](Cc1ccccc1)NC(=O)[C@@H]1CNCC[C@H]1N)C(C)C	1%
